Data taken from PubChem BioAssay AID463173 (ICCB-Longwood Screening Facility, Harvard Medical School, 2010).
The campaign covered roughly 52,000 compounds. About 4,300 (8.3%) were called active. This is one part of a sample in which actives are shown more often than they occur. No stated cut-off is given here; in the data, active means survival mostly below about 52% (no sharp cut-off); inactive means mostly above about 56%.

system: DeltatarO mutant; test: S. aureus survival, RN4220 and DeltatarO strains – OD600, teichoic acid synthesis inhibitors, primary screen (AID 463173); settings: S. aureus RN4220 wild type/DeltatarO growth, OD600, 18 h, stronger effect = lower value, screened at 18.75 µg/mL (by protocol)

Structure (SMILES) | survival
COc1ccc(S(=O)(=O)Nc2ccc3oc4c(c3c2)CCCC4)cc1 | 27% (active)
COc1ccc(-n2c(/C=C/c3cccc4ccccc34)nc3ccccc3c2=O)cc1Cl | 78% (inactive)
O=C(NCc1cccc(Cl)c1)c1cc2c(s1)-c1ccccc1OC2 | 50% (inactive)
CC(=O)c1ccc(N2CCN(S(=O)(=O)c3ccc4[nH]c5c(c4c3)CCCC5)CC2)cc1 | 64% (inactive)
CCc1sc(Nc2cccc(Cl)c2)nc1-c1cc2cccc(OC)c2oc1=O | 90% (inactive)
O=C(CSc1nc(-c2ccccc2)cc(=O)[nH]1)Nc1ccccc1F | 89% (inactive)
CCOc1ccc(NC(=O)c2c(NC(=O)c3cccc(C)c3)sc3c2CCC3)cc1 | 160% (inactive)
COc1ccc(-c2noc(COc3cc(C)ccc3C)n2)cc1OC | -5% (active)
Cc1nc(SCC(=O)N2c3ccccc3CCc3ccccc32)n[nH]1 | 102% (inactive)
COC(=O)c1ccc([C@H]2Nc3ccc(S(=O)(=O)Nc4ccc(F)cc4)cc3[C@H]3C=CC[C@H]32)cc1 | 53% (active)
COc1ccc(N2CCN(C(=O)C(C)n3c(=O)cc(C(F)(F)F)c4c(C)nn(C)c43)CC2)cc1 (stereo not drawn) | 97% (inactive)
Cc1c(-c2ccccc2)n(-c2ccccc2O)c2nc3c(c(=O)n(C)c(=O)n3C)n12 | 94% (inactive)
O=c1c2c3c(sc2nc(NCCO)n1-c1ccccc1)CCCC3 | 92% (inactive)
CC(SC(=S)N1CCCCCC1)C(=O)O (stereo not drawn) | 90% (inactive)
CCOC(=O)Cc1c(C)nc2c(-c3ccc(OC)c(OC)c3)c(C)nn2c1C | 82% (inactive)
CCCc1cc(=O)[nH]c(Nc2ccc(C)c(O)c2)n1 | 57% (inactive)
CCCCSCCCNC(=O)c1cn(C)c2ccc(S(=O)(=O)N3CCCCCC3)cc2c1=O | 63% (inactive)
CC(=O)c1ccc(NC(=O)C2CCC(CNS(=O)(=O)c3ccc4c(c3)CCCC(=O)N4)CC2)cc1 (stereo not drawn) | 73% (inactive)
COc1ccc(-n2c(SC)nc3sc4c(c3c2=O)CCN(C(C)=O)C4)cc1 | 127% (inactive)
Cc1ccc(C(=O)Nc2cccc(-c3nc4cccnc4s3)c2C)cc1 | 111% (inactive)
Cc1ccc(Cl)cc1NC(=O)CN1C(=O)C(C)(C)c2cc(S(=O)(=O)N3CCCCC3)ccc21 | 6% (active)
CCc1ccc(-c2nn(CC(=O)NC3CCCC3)c3c2cnc2ccc(F)cc23)cc1 | 105% (inactive)
COc1cc(NC(=O)CC(c2cccs2)N2Cc3ccccc3C2=O)cc(OC)c1OC (stereo not drawn) | 49% (inactive)
CC(=O)Nc1ccc(S(=O)(=O)NC2(C(F)(F)F)C(=O)Nc3c2c(=O)[nH]c(=O)n3-c2ccc(C)c(C)c2)cc1 (stereo not drawn) | 81% (inactive)

Structure (SMILES) | survival
Cc1ccc(NC(=O)Cn2c(=O)n(-c3ccccc3)c(=O)c3ccc(C(=O)NCc4ccc5c(c4)OCO5)cc32)cc1 | 114% (inactive)
Cc1ccc(C(=O)CCC(=O)Nc2ccc(C)cc2C)cc1 | 115% (inactive)
COc1ccc(C)cc1NC(=O)c1ccc2c(=O)n3c(nc2c1)CCCCC3 | 65% (inactive)
Cc1cc(C)c2[nH]c(=O)c(C(c3nnnn3C(C)(C)C)N(CCc3ccc(F)cc3)Cc3ccco3)cc2c1 (stereo not drawn) | 87% (inactive)
CC1(C)CC(N=Cc2c(O)[nH]c(=O)[nH]c2=O)CC(C)(C)N1 | 85% (inactive)
CC(=O)c1ccc(NC(=O)CN(C)S(=O)(=O)c2cc3c(cc2Cl)NC(=O)CO3)cc1 | 72% (inactive)
CC(=O)N1CCc2cc(C(=O)C[n+]3ccccc3)ccc21 | 91% (inactive)
CC(C)c1ccc(NC(=O)CN2C(=O)CCc3cc(S(=O)(=O)N4CCOCC4)ccc32)cc1 | 87% (inactive)
O=C(CSc1c2c(nc3cc(Cl)ccc13)CCCC2)N1CCN(c2ccccc2)CC1 | 33% (active)
O=C(Cn1cc(C(=O)c2ccco2)c2ccccc21)Nc1ccc(Br)cc1 | 88% (inactive)
O=C(O)CCCNc1ncnc2ccccc12 | 92% (inactive)
CN1CC(=O)Nc2cc(C(=O)O)ccc21 | 87% (inactive)
Cc1ccc(CNC(=O)c2ccc(N3Cc4ccccc4Oc4ncccc43)s2)cc1 | 81% (inactive)
Clc1ccc(-c2nnn3c2nc(NCc2ccc4c(c2)OCO4)c2ccccc23)cc1 | 59% (inactive)
O=C(Nc1cc(-c2nc3cc(Cl)ccc3o2)ccc1Cl)c1cc([N+](=O)[O-])ccc1N1CCOCC1 | 50% (inactive)
CCOC(=O)c1c(C)oc2ncnc(NCCCN3CCN(c4cc(C)ccc4C)CC3)c12 | 101% (inactive)
COc1cccc(-c2cc(C(F)(F)F)n3nc(-c4ccc(C)cc4)cc3n2)c1 | 142% (inactive)
COc1ccc(N2CCN(c3csc4ccccc4c3=O)CC2)cc1 | 81% (inactive)
CCc1ccc(CNC(=O)c2c(C)oc3ncnc(N4CCOCC4)c23)cc1 | 128% (inactive)
Cc1cc(C)c(NC(=O)CCS(=O)(=O)c2cc3c(cc2Cl)NC(=O)CO3)c(C)c1 | 80% (inactive)
COc1ccc(NC(=O)NCCc2c(C)nn(C)c2C)c(OC)c1 | 90% (inactive)
CCCCSc1nc(-c2ccc(OC)cc2)ccc1C#N | 52% (inactive)
COc1ccc(C)cc1NC(=O)N1CCCn2nc(C)cc21 | 73% (inactive)
COc1ccc(NC(=O)CCS(=O)(=O)c2nc(-c3ccc4c(c3)OCO4)cc(C(F)(F)F)n2)cc1OC | 79% (inactive)

Structure (SMILES) | survival
O=C(CSc1nc(-c2ccc(F)cc2)cc(C(F)(F)F)n1)NCCc1ccccc1 | 73% (inactive)
COc1ccc(CNC(=O)Cc2coc3ccc(C)cc23)cc1 | 108% (inactive)
Cc1ccc(N2CCN(C(=O)NCc3noc4ccc(C)cc34)CC2)c(C)c1 | 54% (inactive)
Cc1ccccc1Cn1nnc2c(=O)[nH]c(C3CCCN(C(=O)c4ccc(C(C)(C)C)cc4)C3)nc21 (stereo not drawn) | 7% (active)
O=C(OCC1CCCO1)c1ccc2c(c1)N(Cc1ccc(F)cc1)C(=O)c1ccccc1S2(=O)=O (stereo not drawn) | 101% (inactive)
CCOc1ccc(CCNC(=O)CSc2nc3ccccc3nc2Cc2ccc(C)cc2)cc1OCC | 112% (inactive)
CCCCS(=O)(=O)c1oc(-c2cccs2)nc1S(=O)(=O)c1ccccc1 | -5% (active)
COc1cccc2c1cc1c(=O)n(CC(=O)N3CCN(c4ccc(F)cc4)CC3)nc(C)n12 | 87% (inactive)
N#Cc1cn(CC(=O)NCc2ccccc2)c2ccccc12 | 87% (inactive)
C#CCn1c(COc2ccccc2C)nc2ccccc21 | 111% (inactive)
CCCCN1C(=O)c2[nH]nc(-c3ccccc3O)c2C1c1cc(Br)c(O)c(OC)c1 (stereo not drawn) | 2% (active)
COc1ccc(-c2nc(Cn3c(SCc4ccccc4F)nc4cccnc43)c(C)o2)cc1 | 69% (inactive)
COc1ccc(-n2c(CCC(=O)O)ccc2-c2ccccc2)c(OC)c1 | 47% (active)
COCCNC(=O)Cn1nc(N2CCN(c3ccccc3OC)CC2)ccc1=O | 94% (inactive)
COC(=O)c1cc(NC(=O)Cn2nc(C)n3cccc3c2=O)cc(C(=O)OC)c1 | 87% (inactive)
CCc1ccc(NC(=O)C2CCC(CNS(=O)(=O)c3cccs3)CC2)cc1 (stereo not drawn) | 94% (inactive)
Cc1nc2cc3ccccc3cc2c(=O)[nH]1 | 47% (active)
CCCN1CCc2nc(N3CCN(CC)CC3)ncc2C1 | 72% (inactive)
CCCOC(=O)c1c(C)oc2c1cc(NS(=O)(=O)c1ccc(OCC)cc1)c1ccccc12 | 56% (active)
COc1ccc(C2CC(=O)c3cc(-c4nc(-c5cccc([N+](=O)[O-])c5)cs4)c(=O)n(-c4ccc(C)c(C)c4)c3C2)cc1 (stereo not drawn) | 156% (inactive)
CC(C)c1ccc(-c2noc(C3CCCN(C(=O)c4ccccc4)C3)n2)cc1 (stereo not drawn) | 86% (inactive)
N#Cc1c(-n2ncnc2-c2ccc(F)cc2)sc2c1CCCCC2 | -4% (active)
Cc1ccc(C(=O)Nc2cc(-c3nc4cc(Cl)ccc4o3)ccc2C)c(C)c1 | 85% (inactive)
Cc1cc(C)cc(-n2c(SCC(N)=O)nc3c(oc4ccccc43)c2=O)c1 | 97% (inactive)

Structure (SMILES) | survival
COc1ccc(-c2nsc(NC(=O)COc3ccccc3OC)n2)cc1 | 61% (inactive)
CC(C)CSc1oc(-c2ccco2)nc1S(=O)(=O)c1ccc(Br)cc1 | 33% (active)
COc1cc(CNc2ccc3[nH]c(=O)[nH]c3c2)cc(Cl)c1OCc1ccc(F)cc1 | 76% (inactive)
O=S(=O)(Nc1ccc(F)cc1F)c1ccc(-n2cccn2)cc1 | 70% (inactive)
Cc1ccc(C2=Nc3ccccc3N=C(c3ccc(F)cc3)C2)c(O)c1 | 60% (inactive)
COC(=O)c1cccnc1-n1c(=O)c2cccnc2n(CC(=O)Nc2c(C)cc(C)cc2C)c1=O | 82% (inactive)
COc1cc(C2C(C(=O)OCC(C)C)=C(C)N=C3SCCC(=O)N32)ccc1OCc1ccccc1 (stereo not drawn) | 46% (active)
CC(C)Oc1ccc(C2CC(=O)N(C)C2=O)cc1 (stereo not drawn) | 82% (inactive)
COc1ccc(Cl)cc1NC(=O)CN(c1cc(C)cc(C)c1)S(=O)(=O)c1c(C)n[nH]c1C | 9% (active)
Cc1ccc(-n2ncc(C(=O)NCCN3CCc4ccccc4C3)c2C2CCN(C(=O)OC(C)(C)C)CC2)c(C)c1 | 64% (inactive)
Cc1cccc(C(=O)Nc2ccc(S(=O)(=O)N3CCC(c4nc5ccccc5s4)CC3)cc2)c1 | 40% (active)
Cc1cc(C)c2oc(-c3cccc(NC(=O)c4cc5ccccc5o4)c3)nc2c1 | 36% (active)
CSc1nc(Nc2ccc(F)cc2)cc(-c2ccccc2)n1 | -5% (active)
COc1cccc(Nc2ccc3cc(S(=O)(=O)N4CCC(C)CC4)ccc3n2)c1 | 88% (inactive)
Cc1oc(-c2cccc(Cl)c2)nc1CN1CCCC(C(=O)NCc2ccc(F)cc2)C1 (stereo not drawn) | 52% (inactive)
CCc1ccc(C(=O)CC2(O)C(=O)N(CCc3ccccc3)c3ccc(Cl)cc32)cc1 (stereo not drawn) | 19% (active)
COc1ccccc1OCC(=O)NCC(c1ccc(Cl)cc1)N1CCCCC1 (stereo not drawn) | 61% (inactive)
Cc1ccc(C2C=C(c3ccccc3)Nc3nc(NS(C)(=O)=O)nn32)cc1 (stereo not drawn) | 67% (inactive)
Cc1ccc(NS(=O)(=O)c2ccc3[nH]c4c(c3c2)CCCCCC4)cc1Cl | 72% (inactive)
CCOC(=O)c1c(NC(=O)COc2cc(C)ccc2C(C)C)sc(C)c1C | 63% (inactive)
O=C(Nc1cccnc1)c1cc(-c2ccc(Cl)cc2)on1 | 61% (inactive)
